Source: PubChem (Broad Institute)
A selection: hits, their analogues and other compounds. The true share with any hit is near 3.1%.
ERAP1 inh: human ERAP1 aminopeptidase inhibitors, primary screen, biochemical, single point, plate reader; Endoplasmic reticulum aminopeptidase 1 (Homo sapiens), Q9NZ08; recombinant ERAP1, Leu-AMC fluorescence, 60 min; inhibition, % at 10.7 µM; 0.15% of 340,000 active;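 active = mean replicate inhibition of at least 30%, or all replicates individually reaching that 30% level; inactive = mean below 30% and not every replicate reaching it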;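 also: 0% = neutral control wells and 100% = L-leucinethiol positive control wells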
Target sequence (Q9NZ08 whole entry, looked up): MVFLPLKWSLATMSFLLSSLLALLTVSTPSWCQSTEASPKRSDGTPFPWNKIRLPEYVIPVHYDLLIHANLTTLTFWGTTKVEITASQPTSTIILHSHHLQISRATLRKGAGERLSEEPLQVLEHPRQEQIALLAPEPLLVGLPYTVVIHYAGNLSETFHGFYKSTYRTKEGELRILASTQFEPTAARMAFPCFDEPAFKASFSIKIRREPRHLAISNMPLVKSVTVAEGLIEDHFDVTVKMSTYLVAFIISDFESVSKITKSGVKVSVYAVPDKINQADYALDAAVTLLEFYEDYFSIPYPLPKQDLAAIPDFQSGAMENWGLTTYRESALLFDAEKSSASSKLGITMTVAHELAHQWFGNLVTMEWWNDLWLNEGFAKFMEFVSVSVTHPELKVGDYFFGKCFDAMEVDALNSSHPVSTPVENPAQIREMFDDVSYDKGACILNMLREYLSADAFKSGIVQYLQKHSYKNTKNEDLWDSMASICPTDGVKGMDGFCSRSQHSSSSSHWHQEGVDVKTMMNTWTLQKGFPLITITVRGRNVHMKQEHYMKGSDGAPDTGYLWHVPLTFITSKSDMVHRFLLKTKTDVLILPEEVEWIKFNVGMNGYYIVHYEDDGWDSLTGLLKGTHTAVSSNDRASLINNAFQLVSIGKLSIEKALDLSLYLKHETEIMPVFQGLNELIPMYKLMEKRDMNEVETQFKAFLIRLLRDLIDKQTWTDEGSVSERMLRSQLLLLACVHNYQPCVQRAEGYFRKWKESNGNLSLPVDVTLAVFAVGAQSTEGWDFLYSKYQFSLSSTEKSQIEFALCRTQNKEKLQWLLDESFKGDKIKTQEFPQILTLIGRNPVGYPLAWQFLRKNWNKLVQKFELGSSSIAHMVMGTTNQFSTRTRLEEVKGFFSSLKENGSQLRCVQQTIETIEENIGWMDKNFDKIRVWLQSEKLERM
FGF22 binding: binders of human FGF22 protein, primary screen, FGF22 synaptogenesis inhibitor project, biophysical, thermal shift, single point; recombinant FGF22 thermal shift, SYPRO orange fluorescence; percent of sucrose octasulfate shift, DMSO zero; activity (Tm shift, normalised), % at 9.99 µM; 1.5% of 340,000 active; Fibroblast growth factor 22 (Homo sapiens), Q9HCT0;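 active = mean Tm shift, scaled 0 neutral to 100 positive control, at about 1.3% or above, every replicate too, limit read from the data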
SIRT5 inh: SIRT5 desuccinylase inhibitors, primary screen, biochemical, fluorescence imaging, single point, set 5 | inhibition, % at 15 µM | Purified SirT5, succinyl-peptide AMC, trypsin-coupled fluorescence | NAD-dependent protein deacylase sirtuin-5, mitochondrial (Homo sapiens), Q9NXA8 | 1.1% of 330,000 active; in the data active = inhibition above about 15%
CASP6 VEID inh: human caspase-6 inhibitors, primary screen, biochemical, VEID-R110 fluorescence, single point, set 2 | P55212 | purified caspase-6, Z-VEID-R110 cleavage fluorescence | inhibition, % at 12.5 µM | 0.53% of 350,000 active;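 active = mean inhibition across replicates at least about 35%, with every replicate also reaching that limit, limit read from the data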;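 also: 0% = median of neutral control wells and 100% = no fluorescence left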
Starred values were filed as active, the others as inactive; x = not tested or not shown; ! = a repeat was not active.

SMILES	ERAP1 inh	FGF22 binding	SIRT5 inh	CASP6 VEID inh
CN(C)C(=O)c1cccc(-c2ccc3c(c2)[C@H]2[C@H](CCN2C(=O)c2ccccc2)[C@@H](CO)N3C)c1	-2.8	-0.7	15.2*	-1.3
C/C=C/c1ccc2c(c1)O[C@H](CN(C)C(=O)Nc1ccc(F)cc1)[C@H](C)CN([C@@H](C)CO)S2(=O)=O	-4.3	x	-5.7	-4.0
COCCCn1c(=N)c(C(N)=S)cc2c(=O)n3cccc(C)c3nc21	-11.1	0.1	-31.8	11.1
CCCCC#Cc1ccccc1COC[B-](F)(F)F	3.8	1.4*	0.4	8.0
C[C@H](CO)N1C[C@H](C)[C@H](CN(C)C(=O)CC2CC2)Oc2cc(-c3cccnc3)ccc2S1(=O)=O	-4.7	-0.2	1.4	-2.6
C[N+]1(CC(=O)OCCCC2CCCCC2)CCCC1	107.9*	-0.2	1.2	-2.0
c1ccc2c(c1)[nH]c1nc3nncn3nc12	0.1	0.1	18.3*	0.6
N#Cc1ccccc1CSc1nc2ccc(NC(=O)c3ccccc3C(=O)O)cc2s1	2.9	0.4	-2.8	1.4
Cn1c(=O)c2cc(NC(=O)NCc3ccc(Cl)cc3Cl)ccc2n1Cc1ccc(F)cc1	2.1	44.8*	x	-6.2
COCC(=O)Nc1ccc2c(c1)C(=O)N(C)[C@H]1CC[C@H](CC(=O)NCC3CC3)O[C@H]1CO2	-1.2	0.0	-4.5	-0.4
O=C(N/N=C/c1ccc([N+](=O)[O-])o1)c1cc2ccccc2o1	-0.4	0.0	0.9	15.2
O=C(NN1C(=O)C2CC=C(Cl)CC2C1=O)c1ccncc1 (stereo not given)	0.0	0.8	-3.2	46.8*
Cc1cc(C)cc(NC(=S)NCc2ccncc2)c1	1.0	43.8*	4.0	0.8
COc1cc(OC)c(NS(=O)(=O)c2cc(C(=O)OCC(=O)NCC3CCCO3)ccc2OC)cc1Cl (stereo not given)	1.0	0.2	31.3*	0.0
COc1ccc(CN(C)C[C@@H]2Oc3ccc(NC(=O)CCC(F)(F)F)cc3C(=O)N([C@H](C)CO)C[C@H]2C)cc1	0.4	0.2	29.3*	-1.8
CC(C)(C)n1nnnc1C(c1ccc2ncccc2c1)N1CCC(O)CC1 (stereo not given)	4.0	43.7*	0.1	-1.9
O=C(C[C@H]1C=C[C@@H](NC(=O)C2CCOCC2)[C@@H](CO)O1)NCC1CC1	-0.7	0.6	-0.6	1.2
CCc1c(C)nc(SCC(=O)N2CCN(c3ccccc3)CC2)[nH]c1=O	-4.1	43.9*	0.5	1.7
COc1ccc2c3c([nH]c2c1)[C@H](CO)N(S(C)(=O)=O)CC31CCN(C(=O)c2ccncc2)CC1	x	0.2	-0.2	x
C[C@H]1CCCCO[C@@H](CN(C)Cc2ccc(C(=O)O)cc2)[C@@H](C)CN([C@@H](C)CO)C(=O)c2cc(NS(=O)(=O)c3cn(C)cn3)ccc2O1	x	-0.2	x	x
Cc1ccc(S(=O)(=O)NC2=NCCCCC2)cc1	-0.1	43.1*	-4.0	2.6
C[C@H]1CN([C@@H](C)CO)C(=O)c2cc(NC(=O)NC3CCCCC3)ccc2O[C@@H]1CN(C)CC1CCCCC1	0.8	-0.1	0.5	1.2
Nc1ccccc1SCC(=O)Nc1nccs1	-2.1	0.0	-4.2	0.4
O=C(Nc1ccc2c(c1)OCCO2)c1cc(-c2ccccn2)nc2ccc(Br)cc12	-1.5	43.6*	4.1	-0.2
Cc1ccc(-c2cc(C(=O)Nc3ccc(S(=O)(=O)Nc4onc(C)c4C)cc3)c3ccccc3n2)cc1	-4.3	1.7*	0.5	19.2
SMILES	ERAP1 inh	FGF22 binding	SIRT5 inh	CASP6 VEID inh
Cc1nn(C)cc1NC(=O)C[C@@H]1CC[C@@H]2[C@H](COc3ccc(NC(=O)NC(C)C)cc3C(=O)N2C)O1	-1.1	-0.1	-4.8	-1.3
CC(C)N(Cc1nc(-c2ccccc2)no1)C(=O)Cc1ccccc1	1.4	0.2	-0.1	-0.4
Cc1[nH][nH]c(=O)c1C=NCc1cccc(C(F)(F)F)c1	-0.1	0.0	3.3	2.4
CCCc1nn2c(-c3ccccc3)nnc2o1	4.1	43.1*	x	-1.7
O=C(NCC[C@@H]1CC[C@H](NC(=O)C2CCCC2)[C@@H](CO)O1)c1cc(Cl)cc(Cl)c1	-3.9	0.0	-2.4	3.3
CCS(=O)(=O)N1CC2(CN(C(=O)CN3CCOCC3)[C@@H](CO)c3c2c2ccc(OC)cc2n3C)C1	4.9	0.0	-2.7	2.4
C[C@H](CO)N1C[C@H](C)[C@@H](CN(C)CC2CCCCC2)Oc2c(NS(=O)(=O)c3ccc(F)cc3)cccc2C1=O	-0.6	-0.3	26.8*!	-1.0
CCCCCCC(=O)Nc1nc(C)c(-c2csc(Nc3cc(OC)ccc3OC)n2)s1	0.4	-0.1	x	-1.9
COc1ccc(C)cc1NC(=O)c1cccc(C(=O)Nc2cc(C)ccc2OC)c1	-3.4	0.2	15.8*	-7.3
C=CCNc1nc(Cl)nc(Nc2ccc([N+](=O)[O-])cc2)n1	-1.5	43.9*	1.2	0.7
CC(C)(C)C1CCC(OC(=O)C[N+]2(C)CCCCC2)CC1 (stereo not given)	2.8	0.4	-3.0	-4.4
CN(C)c1ccc2c(c1)[C@@H]1C[C@@H](CC(=O)NCc3ccccc3)O[C@H](CO)[C@@H]1O2	1.2	0.0	20.3*	-1.9
O=C(C[C@H]1CC[C@@H]2[C@H](COC[C@@H](O)CN2S(=O)(=O)c2cccc(Cl)c2)O1)Nc1ccc(-c2ccccc2)cc1	0.0	1.3*	10.6	1.0
C[C@@H]1CN([C@@H](C)CO)C(=O)c2cc(NC(=O)Nc3ccc4c(c3)OCO4)ccc2O[C@@H]1CN(C)S(=O)(=O)c1ccc(Cl)cc1	-0.8	0.1	-17.3	-2.3
O=[N+]([O-])c1ccc(-c2nnc(CNC3CCCC3)o2)cc1	18.0	0.5	2.4	4.3
CC(C)CC#Cc1cnc2c(c1)C(=O)N([C@H](C)CO)C[C@@H](C)[C@H](CN(C)C(=O)Cc1cccnc1)O2	0.5	0.1	-3.1	-1.2
Cc1noc(C)c1NC(=O)Nc1ccc2c(c1)C(=O)N([C@H](C)CO)C[C@H](C)[C@H](CN(C)CC1CC1)OCCCC[C@H](C)O2	-0.6	0.0	1.3	-1.4
C[C@@H]1CN([C@H](C)CO)C(=O)c2cc(Br)cnc2O[C@H]1CN(C)C(=O)C1CCCCC1	-5.8	-0.4	-3.0	-2.9
